# Assay results reported in PubChem BioAssay (NCI).
# About 83,000 compounds went through this panel and 20% of them were active in at least one assay; those are over-represented in the sample as a whole.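 Assay: single dose, 48 h. Readout: percent growth (0 = no net growth; negative = cell death). Active: <10.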 Activity calls are given as the source filed them.
# Tested on: CCRF-CEM leukemia
# Test: NCI-60 one-dose screen, 48 h (100 = growth as untreated, 0 = no growth, -100 = all killed)
# Conditions: 10 µM unless noted
# Description: Growth inhibition of the CCRF-CEM human tumor cell line is measured as a screen for anti-cancer activity. Cells are grown in 96 well plates and exposed to the test compound for 48 hours. Compounds are tested at a single concentration, which is 10^-5 M for most compounds. The reported endpoint is percent growth (GI% or GIPRCNT), where numbers from 0 - 100% represent growth inhibition, and numbers from -100% - 0 represent cell death. For example, a value of 40 represents 60% growth inhibition. A value of 0 means no net growth occurred over the course of the experiment. A value of -40 indicates 40% of cells at the beginning of the experiment died by the end of the experiment. A value of -100 means all cells are dead at the end of the experiment.
# NCI-60 Human Tumor Cell Lines Screen was performed using the standard one-dose NCI protocol, which is described in more detail at https://dtp.cancer.gov/discovery_development/nci-60/default.htm.
# Compounds with GIPRCNT values below 10 were considered active. Activity score was based on GIPRCNT using the following formula: […]
# Score is 0 for GIPRCNT values of 100 or above, 50 for GIPRCNT values of 0, and 100 for GIPRCNT values of -100.
row,SMILES,growth
1,CC1O[C@@H]2C[C@@](O)([C@H]1O)n1c3ccccc3c3c4c(c5c6ccccc6n2c5c31)C(=O)NC4=O (stereo not given in full),27.9% (inactive)
2,COc1ccc(/C=C/C(=O)c2ccc(NC(=O)CSc3nnc(-c4cc(-c5ccccc5)nc5ccccc45)n3-c3ccccc3)cc2)cc1,88.3% (inactive)
3,O=C(O)c1cccc(N/C=C/C(=O)c2cc3cc(Br)ccc3oc2=O)c1,101% (inactive)
4,Cc1ncc(C(=O)Nc2ccc(CN3CCN(C)CC3)c(C(F)(F)F)c2)cc1C#Cc1cnc(N)c2cnccc12,10.3% (inactive)
5,COc1ccc2c(c1)c(-c1nonc1-c1cn(C)c3ccc(OC)cc13)cn2C,26.6% (inactive)
6,NC(CSC(c1ccccc1)(c1ccccc1)c1ccc2c(c1)OCO2)C(=O)O (stereo not given),-6.86% (active)
7,Cc1cc2oc(=O)cc(CP(=O)(O)O)c2cc1O,103% (inactive)
8,COc1ccc2nc(Cl)c(/C=C/C(=O)c3ccc(NC(=O)CSc4nnc(-c5ccc(Cl)c(Cl)c5)n4-c4ccccc4)cc3)cc2c1,90.8% (inactive)
9,O=C(/C=C/c1ccc(Br)cc1)c1ccc(-n2cc(CN3CCN(c4cc5c(cc4F)c(=O)c(C(=O)O)cn5C4CC4)CC3)nn2)cc1,56.3% (inactive)
10,O=C(CSc1nnc2sc(Nc3cccc(Cl)c3)nn12)c1ccc(F)cc1,91.1% (inactive)
11,CCN1CCN(CC(=O)Nc2nc3ccc(NCc4ccc(Br)cc4)cc3s2)CC1,34.2% (inactive)
12,COc1cccc(/C=C/C(=O)c2cc3c(N)c(C(=O)Nc4cccc(Cl)c4C)sc3nc2C)c1,7.19% (active)
13,Cn1c(=O)c2c(nc(NC3=NS(=O)(=O)c4ccccc43)n2Cc2ccccc2)n(C)c1=O,104% (inactive)
14,O=c1nc(Nc2nc3ccccc3s2)[nH]c(=O)c2ccccc12,106% (inactive)
15,CC1=CCC[C@@H]2C1(C)CC[C@H](C)[C@@]2(C)CC1=CC(=O)C(SC(C)(C)C)=CC1=O (stereo not given in full),-23.5% (active)
16,COc1cc(C2C3=C(COC3=O)N(CCO)c3cc4c(cc32)OCCO4)cc(OC)c1OC (stereo not given),13.2% (inactive)
17,Fc1ccc(COc2ccc(Nc3ncnc4sc5c(c34)CCCC5)cc2)cc1,97.6% (inactive)
18,CCOC(=O)c1c(NC(=O)c2ccc(OC)cc2)sc2c(CN(C)C)c(O)ccc12,56.6% (inactive)
19,COc1ccc(-c2cn(-c3ccc(Cl)cc3)c(SCC(=O)c3ccc([N+](=O)[O-])cc3)n2)cc1,93.8% (inactive)
20,CCCCNC1=C(OCC)C(=O)c2ccccc2C1=O,100% (inactive)

row,SMILES,growth
1,CCCCCCCCCCCCCCCCCCOc1ccccc1CC(=O)OCC[N+]1(C)CCOCC1,30.1% (inactive)
2,NC(=O)OCCn1cc(-c2nc(-c3c[nH]c4ncccc34)cs2)c2ccccc21,21.7% (inactive)
3,Oc1c(CN2CCCC2)cc(COCc2ccccc2)c2cccnc12,6.37% (active)
4,O=C(CCl)Nc1ccc2c(Nc3cc(O)ccc3Cl)ncnc2c1,-5.44% (active)
5,CN(C)c1ccc(C(=NO)c2ccc(N(C)C)cc2)cc1,38.3% (inactive)
6,COc1cccc(/C=C2\COc3ccc(O)cc3C2=O)c1,-0.603% (active)
7,Nc1ncnc2c1c(-c1ccc(Oc3ccccc3)cc1)nn2CC1SSCC1O (stereo not given),9.92% (active)
8,Nc1n[nH]c2ccc([C@@H]3Nc4cc5[nH]ncc5cc4[C@H]4C5CCC(C5)[C@@H]34)cc12 (stereo not given in full),11.2% (inactive)
9,C#CC#CC#CC#CC#CC#CC#CC#CCC1OCC(COC(=O)O[C@@H](C(=O)O[C@H]2C[C@@]3(O)[C@@H](OC(=O)c4ccccc4)[C@@H]4[C@]5(OC(C)=O)CO[C@@H]5C[C@H](O)[C@@]4(C)C(=O)[C@H](OC(C)=O)C(=C2C)C3(C)C)[C@@H](NC(=O)c2ccccc2)c2ccccc2)O1 (stereo not given in full),12.1% (inactive)
10,CCN1C(=O)N(CC)C2C1NN=c1s/c(=C\c3ccccc3Br)c(=O)n12 (stereo not given),14.5% (inactive)
11,CC/C(Cc1ccccc1)=C(\c1ccc(OCCN2CCCCCC2)cc1)c1ccc(OC(=O)NCc2ccccc2)cc1,47.5% (inactive)
12,Cc1nc2ccccc2c(/C=C/c2ccc(C(F)(F)F)cc2)c1C(=O)/C=C/c1ccccc1,5.84% (active)
13,COc1ccc(C/C(C)=C(/c2ccc(OCCN3CCCCCC3)cc2)c2ccc(OC(=O)NCc3ccccc3)cc2)cc1,58% (inactive)
14,CCCCCCCCn1ccc2cc(NC(=O)Cn3cc(CN4CCOCC4)nn3)ccc21,-31.6% (active)
15,CCOC(=O)c1c(C)nc2c(c1N)CC(=O)N2Cc1cc(OC)c(OC)c(OC)c1,78.2% (inactive)
16,N#Cc1c(NC(=O)c2cccs2)[n+]([O-])c2ccc(Cl)cc2[n+]1[O-],95.9% (inactive)
17,Cc1cc(F)ccc1S(=O)(=O)Nc1cc(-c2c(O)ccc3ccccc23)c(O)c2ccccc12,21.9% (inactive)
18,CCOC(=O)C1=C(c2ccccc2)N=c2s/c(=C/c3ccc(Br)cc3)c(=O)n2C1c1ccc(O)cc1 (stereo not given),83% (inactive)
19,CC(C)CSc1oc(-c2ccccc2)nc1S(=O)(=O)c1ccccc1,86.9% (inactive)
20,CC(C)(C)C(=O)/C=C/c1ccc([N+](=O)[O-])cc1,44.3% (inactive)
